Bioassay records as filed in PubChem BioAssay.
An excerpt weighted towards active compounds, which were near 4.8% of everything screened.
hcDAF12 agonist: activates DAF-12 receptor from parasite H. contortus. HEK293 hcDAF-12 lit1-tk-luc reporter, luminescence; 0% DMSO, 100% Δ7-dafachronic acid. activation, % at 6.8 µM. 370,000 tested, 1.4% active. AID 652067;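 active = activation above the mean of all tested compounds plus 3 SD, cut at about 5.5% in these data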
DAX1 inh-1: blocks DAX1 repression of SF-1 activated StAR promoter; HEK293T StAR-luciferase reporter, SF-1/DAX-1 repression relief; 370,000 tested, 1.1% active; inhibition, % at 6.8 µM;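 active = inhibition above the mean over all tested compounds plus 3 SD, cut at about 3.6% in these data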;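 note: higher inhibition means more luminescence from relief of DAX-1 repression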
hgDAF12 agonist: hgDAF-12 agonism, primary luciferase screen; HEK293 GAL4-hgDAF12 UAS-luciferase reporter, agonist luminescence; normalized to butyrate control; activation, % at 6.8 µM; 370,000 tested, 1.8% active;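 active = activation above a cutoff set at the mean of all screened compounds plus 3 SD, cut at about 10% in these data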
SMARCA2 act: SMARCA2 function activation, primary screen; MG213 cells, MMTV-luciferase reporter, dexamethasone, overnight; activation, % at 9.1 µM; 370,000 tested, 1% active; AID 652017; in the data active = activation above about 7.8%
DAX1 inh-2: NR0B1 (DAX1) inhibition. AID 504766. HEK293 Gal4-DAX1 luciferase reporter, luminescence. 340,000 tested, 0.99% active. P51843. inhibition, % at 6.75 µM;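 active = inhibition above the mean over all tested compounds plus 3 SD, cut at about 4.2% in these data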;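 note: inhibition shows as a rise in luminescence from relieved DAX1 repression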
Target sequence (P51843 207-470 limits assumed): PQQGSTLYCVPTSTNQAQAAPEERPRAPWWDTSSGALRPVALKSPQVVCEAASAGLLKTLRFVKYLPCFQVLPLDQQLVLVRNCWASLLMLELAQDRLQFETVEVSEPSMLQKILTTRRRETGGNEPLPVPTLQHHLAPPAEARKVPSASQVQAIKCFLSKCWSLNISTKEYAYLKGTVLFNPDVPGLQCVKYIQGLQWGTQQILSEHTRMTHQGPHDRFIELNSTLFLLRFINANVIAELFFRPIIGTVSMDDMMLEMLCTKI
ssDAF-12 act: activators of S. stercoralis DAF-12 nuclear receptor; HEK293 ssDAF-12/GRIP1 lit1-tk-luc reporter, luminescence; % of 3 µM dafachronic acid response; 370,000 tested, 1% active; activation, % at 6.8 µM;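 active = activation above the mean over all tested compounds plus 3 SD, cut at about 0.9% in these data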
SMARCA2 act conf: confirmation of SMARCA2 (BRM) function activators; 3,500 tested, 30% active; activation, % at 9.1 µM; shares compounds with SMARCA2 act; MG213 cells, MMTV-luciferase with dexamethasone, luminescence, overnight; MG213 cells expressing E1A, Rb sequestered; DMSO wells 0%, reference activator 100%;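 active = activation above its plate's cutoff, the mean activation of tested wells plus 3 SD, cut at about 7.9% in these data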
GAL4-VP16 Luc: activates GAL4-VP16 luciferase, flagging SMARCA2 activator hits; activation, % at 9.1 µM; AID 686939; 3,500 tested, 41% active; HEK293 GAL4-VP16 pG5luc reporter, luciferase luminescence; scaled: DMSO wells 0%, SAHA wells 100%; shares compounds with SMARCA2 act;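 active = activation above the solvent-only control well mean plus 3 SD, averaged across control plates, cut at about 5.2% in these data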
A number is an active result.

Results for c1ccc2oc(-c3ccc(Nc4nc(N5CCOCC5)nc(N5CCOCC5)n4)cc3)nc2c1 ?
hcDAF12 agonist: inactive; DAX1 inh-1: inactive; hgDAF12 agonist: inactive; SMARCA2 act: inactive; DAX1 inh-2: inactive; ssDAF-12 act: inactive

Results for CCn1c(/C=N/Nc2ccc(C(=O)O)cc2)nc2ccccc21 ?
hcDAF12 agonist: inactive; DAX1 inh-1: inactive; hgDAF12 agonist: inactive; SMARCA2 act: inactive; DAX1 inh-2: inactive; ssDAF-12 act: inactive

What do the screens show for `CN1CCN(C(=O)c2cccc(-c3cnc4cnc(-c5ccccc5Oc5ccccc5)cn34)c2)CC1`?
hcDAF12 agonist: inactive; DAX1 inh-1: inactive; hgDAF12 agonist: inactive; SMARCA2 act: 9.5; ssDAF-12 act: inactive; SMARCA2 act conf: inactive; GAL4-VP16 Luc: inactive

Results for CN(C)c1ccc(NC(=O)Nc2ccc3c(c2)nnn3C)cc1 ?
hcDAF12 agonist: inactive; DAX1 inh-1: inactive; hgDAF12 agonist: inactive; SMARCA2 act: 20; DAX1 inh-2: 6.5; ssDAF-12 act: inactive; SMARCA2 act conf: 11; GAL4-VP16 Luc: 6.1

Results for O=C(NCCCN1CCC(Cc2ccccc2)CC1)c1ccc(CS(=O)c2ccccc2Cl)o1 (centres undefined) ?
hcDAF12 agonist: inactive; DAX1 inh-1: inactive; hgDAF12 agonist: inactive; SMARCA2 act: inactive; DAX1 inh-2: inactive; ssDAF-12 act: inactive

How did CN(C)S(=O)(=O)c1cccc(CNCC2COc3ccccc3O2)c1 (centres undefined) do in these assays?
hcDAF12 agonist: inactive; DAX1 inh-1: inactive; hgDAF12 agonist: inactive; SMARCA2 act: inactive; DAX1 inh-2: inactive; ssDAF-12 act: inactive

What do the screens show for `COCC1CN(CCc2ccc(F)cc2)S(=O)(=O)c2c(OCCN3C(=O)[C@@H]4[C@H](C3=O)[C@@H]3C=C[C@H]4C3)cccc2O1` (some centres undefined)?
hcDAF12 agonist: inactive; DAX1 inh-1: inactive; hgDAF12 agonist: inactive; SMARCA2 act: inactive; ssDAF-12 act: inactive

What do the screens show for `COc1cc(OC)nc(C(NC(=O)C2CCN(Cc3c[nH]c4ccccc34)CC2)c2ccc(Cl)cc2)n1` (centres undefined)?
hcDAF12 agonist: inactive; DAX1 inh-1: inactive; hgDAF12 agonist: inactive; SMARCA2 act: 12; ssDAF-12 act: inactive; SMARCA2 act conf: inactive; GAL4-VP16 Luc: inactive

Results for N#Cc1ccccc1NC(=O)CN(Cc1ccccc1)Cc1ccccc1 ?
hcDAF12 agonist: inactive; DAX1 inh-1: inactive; hgDAF12 agonist: inactive; SMARCA2 act: inactive; DAX1 inh-2: inactive; ssDAF-12 act: inactive

Results for Cc1cccc(C)c1NC(=O)C(c1ccncc1)N1CCN(C)CC1 (centres undefined) ?
hcDAF12 agonist: inactive; DAX1 inh-1: inactive; hgDAF12 agonist: inactive; SMARCA2 act: inactive; ssDAF-12 act: inactive

How did CN(C)C(=O)CCc1ccc2c3c([nH]c2c1)[C@]1(CCC2CCCC2)[C@@H](C(=O)N2CCOCC2)C[C@H](CC(=O)NCCC2=CCCCC2)C(=O)N1CC3 do in these assays?
hcDAF12 agonist: inactive; DAX1 inh-1: inactive; hgDAF12 agonist: inactive; SMARCA2 act: inactive; DAX1 inh-2: inactive; ssDAF-12 act: inactive

How did CCc1ccc(OCC(=O)NC(=S)Nc2ccc(F)cc2)c(Br)c1 do in these assays?
hcDAF12 agonist: inactive; DAX1 inh-1: inactive; hgDAF12 agonist: inactive; SMARCA2 act: 8.9; DAX1 inh-2: inactive; ssDAF-12 act: inactive; SMARCA2 act conf: inactive; GAL4-VP16 Luc: inactive

Results for CCCc1cc(=O)c2ccc(OC/C(C)=N/O)cc2o1 ?
hcDAF12 agonist: inactive; DAX1 inh-1: inactive; hgDAF12 agonist: inactive; SMARCA2 act: 8.5; DAX1 inh-2: inactive; ssDAF-12 act: inactive; SMARCA2 act conf: inactive; GAL4-VP16 Luc: inactive

Results for CCN(CC)C(=O)CC[C@@H]1CC[C@]2(CCCN(Cc3ccncc3)C2)O1 ?
hcDAF12 agonist: inactive; DAX1 inh-1: inactive; hgDAF12 agonist: inactive; SMARCA2 act: inactive; ssDAF-12 act: inactive

What do the screens show for `Cc1ccc(N(CC(=O)NCc2ccco2)C(=O)CNS(=O)(=O)c2ccccc2)c(C)c1`?
hcDAF12 agonist: inactive; DAX1 inh-1: inactive; hgDAF12 agonist: inactive; SMARCA2 act: inactive; DAX1 inh-2: inactive; ssDAF-12 act: inactive

What do the screens show for `COc1cccc(/C=N/NC(=O)CN(C2=NS(=O)(=O)c3ccccc32)c2ccccc2)c1`?
hcDAF12 agonist: inactive; DAX1 inh-1: inactive; hgDAF12 agonist: inactive; SMARCA2 act: inactive; DAX1 inh-2: inactive; ssDAF-12 act: inactive

What do the screens show for `CCOC(=O)/C=C1\CC(C(=O)OCC)Oc2c(OC)cccc21` (centres undefined)?
hcDAF12 agonist: inactive; DAX1 inh-1: inactive; hgDAF12 agonist: inactive; SMARCA2 act: 9.6; DAX1 inh-2: inactive; ssDAF-12 act: inactive; SMARCA2 act conf: inactive; GAL4-VP16 Luc: inactive

What do the screens show for `O=C(c1ccc(-c2cc(Cl)ccc2Cl)o1)N1CCOCC1`?
hcDAF12 agonist: inactive; DAX1 inh-1: inactive; hgDAF12 agonist: inactive; SMARCA2 act: 8.8; DAX1 inh-2: inactive; ssDAF-12 act: inactive; SMARCA2 act conf: inactive; GAL4-VP16 Luc: inactive

What do the screens show for `O=C(Cc1ccccc1)Nc1nc(-c2cccs2)cs1`?
hcDAF12 agonist: inactive; DAX1 inh-1: inactive; hgDAF12 agonist: inactive; SMARCA2 act: 11; DAX1 inh-2: inactive; ssDAF-12 act: inactive; SMARCA2 act conf: inactive; GAL4-VP16 Luc: 6.4

What do the screens show for `CCc1nnc(NC(=O)c2cccc(NC(=O)C(C)C)c2)s1`?
hcDAF12 agonist: inactive; DAX1 inh-1: inactive; hgDAF12 agonist: inactive; SMARCA2 act: 8.8; DAX1 inh-2: inactive; ssDAF-12 act: inactive; SMARCA2 act conf: inactive; GAL4-VP16 Luc: 5.9

Results for COc1ccc(-n2nc3cc(C)c(N)cc3n2)cc1Cl ?
hcDAF12 agonist: inactive; DAX1 inh-1: inactive; hgDAF12 agonist: inactive; SMARCA2 act: inactive; DAX1 inh-2: inactive; ssDAF-12 act: inactive

How did O=C1/C(=C/c2ccco2)Cc2ccccc21 do in these assays?
hcDAF12 agonist: inactive; DAX1 inh-1: inactive; hgDAF12 agonist: inactive; SMARCA2 act: 11; DAX1 inh-2: inactive; ssDAF-12 act: inactive; SMARCA2 act conf: 13; GAL4-VP16 Luc: inactive

What do the screens show for `CCC(=O)Nc1ccc(NC(=O)Cc2ccccc2)cn1`?
hcDAF12 agonist: inactive; DAX1 inh-1: inactive; hgDAF12 agonist: inactive; SMARCA2 act: 8.7; DAX1 inh-2: inactive; ssDAF-12 act: inactive; SMARCA2 act conf: inactive; GAL4-VP16 Luc: inactive

How did CC(C)C[C@H]1CNC(=O)C(=O)N1C[C@@H]1CCCN1C[C@H](Cc1ccccc1)N1C[C@H](Cc2ccccc2)N(CCc2ccccc2)C(=O)C1=O do in these assays?
hcDAF12 agonist: inactive; DAX1 inh-1: inactive; hgDAF12 agonist: inactive; SMARCA2 act: inactive; ssDAF-12 act: inactive

How did CCC(=O)N/C(N)=N/c1nc(C)c2cc(OC)ccc2n1 do in these assays?
hcDAF12 agonist: inactive; DAX1 inh-1: inactive; hgDAF12 agonist: inactive; SMARCA2 act: 18.4; DAX1 inh-2: inactive; ssDAF-12 act: inactive; SMARCA2 act conf: 34.9; GAL4-VP16 Luc: 13.5
